# From PubChem BioAssay
# “And” between values parts separate entries of the source, which are not always exact repeats. Identical values can stand only once. Results filed as inconclusive are left out. For part of these data: Results with a measured potency or affinity are listed apart. The source made the active and inactive calls. Unless noted, the rule behind the calls is not given here.
# How the values were obtained:
# [1] = blockers of polyQ-driven CASP3 activation – cell-based (AID 1583); conditions: polyglutamine-induced caspase-3 activation, cell assay; stronger effect = higher value;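 tested at 10 µM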
# [2] = yeast 75Q aggregation reduction – 75Q-TubU reporter (AID 1593); conditions: Yeast 75Q polyglutamine aggregation reporter
# [3] = restoration of touch response, mutant HTT neurons – whole organism, C. elegans mechanosensory neurons, N-terminal huntingtin (AID 1599); conditions: C. elegans polyQ-huntingtin mechanosensory neurons, stronger effect = higher value
# [4] = blockers of cytochrome c efflux from mitochondria – biochemical, purified mitochondria (AID 1603); conditions: stronger effect = lower value;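 note: mouse liver mitochondria challenged with calcium chloride; signal normalized to the plate average as 100%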
# [5] = polyglutamine aggregate formation blockers (AID 1604); conditions: polyglutamine-induced protein aggregation inhibition assay; stronger effect = higher value; tested at 2.5 µM
# [6] = glutamate transport activators, MN-1 cells, MN-1 cell line (AID 1612); conditions: MN-1 motor neuron cells, stronger effect = higher value;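 note: tested at 1 µM final; 0% = mean of DMSO vehicle wells on each plate; positive means more glutamate uptake than control and negative means less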
# [7] = GFP-Q80 aggregate reduction, neuronal-like cells, cell-based, NGF-treated PC12, GFPQ80 (AID 1614); conditions: PC12 NGF-treated GFP-polyQ80 inclusion reduction;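 note: lower means fewer inclusions and 0 means no inclusions at all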
# [8] = 75Q-TubH aggregate inhibition, S. cerevisiae, yeast (AID 1616); conditions: S. cerevisiae 75Q-TubH polyglutamine aggregation suppression; stronger effect = higher value
# [9] = compounds altering circadian rhythm period length – cell-based, LOPAC library, luminescence reporter (AID 2774); conditions: circadian reporter cells, at 7 µM, actives lie on both sides;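 note: values are relative to mean of DMSO wells on each plate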
# [10] = system: Hepatitis C virus NS3 helicase; experiment: blockers of NS3h binding to ssDNA – biochemical, fluorescence polarization, LOPAC1280 library, primary screen (AID 687035; in the data active = inhibition above about 37%); conditions: Purified HCV NS3 helicase, Cy5-dT15 ssDNA binding fluorescence polarization; stronger effect = higher value; concentration not given here
# [11] = compounds altering Cy5-DNA-NS3h complex signal – biochemical, LOPAC1280, artefact control for HCV NS3 helicase inhibitor project (AID 687037); conditions: Cy5-DNA-NS3h complex fluorescence interference counterscreen
# [12] = signal quenchers or enhancers, Cy5 substrate/SSB – biochemical, NIH Clinical Collection, E. coli SSB, artefact control for HCV NS3 helicase inhibitor project (AID 743268); conditions: Cy5-oligo bound E. coli SSB, fluorescence interference
# [13] = system: Hepatitis C virus NS3 helicase; experiment: blockers of NS3h binding to DNA – biochemical, fluorescence polarization, NIH Clinical Collection, primary screen (AID 743270); conditions: NS3 helicase binding to Cy5-dT15 DNA, stronger effect = higher value, concentration not given here
# [14] = biological target: Single-stranded DNA-binding protein (Escherichia coli (strain K12)) (UniProt P0AGE0); experiment: SSB-ssDNA binding inhibitors – biochemical, fluorescence polarization, NIH Clinical Collection, counter-screen for HCV NS3 helicase inhibitor project (AID 743271; in the data active = inhibition above about 28%); conditions: E. coli SSB-DNA binding, stronger effect = higher value, concentration not given here
# [15] = compounds distorting NS3 helicase fluorescence signal – biochemical, NIH Clinical Collection, artefact control for HCV NS3 helicase inhibitor project (AID 743272); conditions: fluorescence interference counterscreen, HCV NS3 helicase assay; stronger effect = lower value;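 note: HCV NS3 helicase with a Cy5 labelled single stranded DNA probe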
# [16] = Wnt pathway potentiators raising nuclear beta-catenin – imaging, WNT3A-conditioned medium, mouse C2C12, NPC library, primary screen (AID 1117326; in the data active = nuclear beta-catenin stimulation mostly above about 4.2%, no sharp cut-off; inactive = mostly below about 10%); conditions: stronger effect = higher value
# [17] = stimulators of insulin release from INS-1E, primary screen, cell-based, 5 mM glucose, NPC library (AID 1117329;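 active = compound raises insulin release from rat beta cells at 5 mM glucose, no numeric limit stated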); conditions: rat INS-1E insulin secretion, at 10 µM, stronger effect = higher value
# [18] = growth inhibition of GSK3B-pretreated HCT116 cells – cell-based, CellTiter-Glo, 0.2 to 20 µM (AID 1117336;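 active = compounds lowering colon cancer cell viability after pretreatment blocking the GSK3B kinase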); conditions: HCT116 viability after GSK3B inhibitor, at 20 µM, stronger effect = higher value
# [19] = inhibition of endothelial tube formation, primary screen, imaging, VEGF stimulated, CD31 staining, tube area, NPC library (AID 1117340;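 active = compound that reduces growth-factor-driven endothelial tube area in a mixed cell culture, no cutoff stated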); conditions: VEGF-stimulated ADSC/ECFC co-culture, at 10 µM, stronger effect = higher value
# [20] = GLP1 release stimulators, primary, NCI-H716, NPC library (AID 1117341;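 active = compound raises GLP1 secretion from the human gut endocrine cells, with no numeric limit stated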); conditions: NCI-H716 cells, at 10 µM, stronger effect = higher value
# [21] = HCT116 colon cancer cell growth inhibition, primary screen, CellTiter-Glo luminescence, NPC library (AID 1117342;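 active = compounds that lower survival of HCT116 colon cancer cells in the luminescence readout, no numeric limit stated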); conditions: at 20 µM (top of the series)
# [22] = reduced SW480 viability measured with CellTiter-Glo, NPC library, primary (AID 1117343;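 active = compounds that lower viability of the colon cancer cells in the luminescence readout, with no numeric limit stated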); conditions: CellTiter-Glo luminescence; at 20 µM (top of the series)
# [23] = NPC library primary testing for decreased DLD-1 cell viability via CellTiter-Glo (AID 1117346;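 active = compounds that lower survival of DLD-1 colon cancer cells in the luminescence readout, no cutoff given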); conditions: DLD-1 viability, CellTiter-Glo luminescence; at 20 µM (top of the series)
# [24] = biological target: 6-phosphogluconate dehydrogenase, decarboxylating (Homo sapiens) (UniProt P52209); experiment: inhibition of human phosphogluconate dehydrogenase – biochemical, recombinant enzyme, NADPH absorbance, primary screen (AID 1159550;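 active = at least 20% inhibition of 6-phosphogluconate dehydrogenase activity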); conditions: recombinant 6PGD, NADPH absorbance 341 nm; at 10 µM; stronger effect = higher value
# Chain of 6-phosphogluconate dehydrogenase, decarboxylating (Homo sapiens) (P52209 whole entry, looked up): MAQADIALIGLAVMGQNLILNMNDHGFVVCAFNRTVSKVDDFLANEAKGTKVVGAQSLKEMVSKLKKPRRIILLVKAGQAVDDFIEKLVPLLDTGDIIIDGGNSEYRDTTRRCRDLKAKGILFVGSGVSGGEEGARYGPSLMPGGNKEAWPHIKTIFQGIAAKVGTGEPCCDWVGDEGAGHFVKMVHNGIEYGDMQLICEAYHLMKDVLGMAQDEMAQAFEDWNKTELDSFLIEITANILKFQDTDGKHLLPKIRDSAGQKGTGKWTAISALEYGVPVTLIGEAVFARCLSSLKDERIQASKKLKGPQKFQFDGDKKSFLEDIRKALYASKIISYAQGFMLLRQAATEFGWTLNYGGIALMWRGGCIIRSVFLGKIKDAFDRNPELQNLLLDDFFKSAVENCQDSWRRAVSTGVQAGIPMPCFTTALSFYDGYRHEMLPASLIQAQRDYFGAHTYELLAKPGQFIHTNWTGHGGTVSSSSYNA
# [25] = modulation of C. elegans fzo-1 (AID 1259413);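 note: fzo-1 mutant C. elegans worms in liquid wells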; conditions: C. elegans fzo-1 modulator screen, mean read-out; stronger effect = higher value
# [26] = EMT-state selective cytotoxicity in co-culture – imaging, PC-3E GFP, TEM4-18 mCherry, primary screen (AID 1345086;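 active = compounds killing one labelled cell type while sparing the other, by normalised counts and ratio limits, not self-fluorescent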;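 note: cells exposed to compound for 72 h before imaging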;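 for red/green cell ratio (normalised): normalised mesenchymal count divided by normalised epithelial count so high means epithelial killing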); conditions: PC-3E GFP / TEM4-18 mCherry co-culture, imaging cell counts, at 1 µM
# [27] = system: Aerobactin synthetase IucA (Klebsiella pneumoniae hvKP1); experiment: IucA enzyme inhibition, primary screen, biochemical, Spectrum library (AID 1346200); conditions: malachite green pyrophosphate, A620, at 8 µM, stronger effect = lower value;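 note: 100% = wells without compound and 0% = wells lacking enzyme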
# [28] = system: Aerobactin synthetase IucA (Klebsiella pneumoniae, hypervirulent); experiment: biochemical IucA inhibition screen of LOPAC library by absorbance (AID 1346212); conditions: IucA enzyme assay, absorbance (OD) readout; stronger effect = lower value;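 tested at 8 µM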;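 note: 100% = no compound wells and 0% = no enzyme wells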
# [29] = viability loss in pontine glioma line – cell-based, SU-DIPG-XVII, MIPE5.0, CellTiter-Glo, qHTS, dose response (AID 1347060; cut-off not given, nearly all actives have AC50 up to about 26 µM); conditions: CellTiter-Glo ATP luminescence
# [30] = viability loss in pontine glioma line – cell-based, SU-DIPG-XIII, MIPE4.0, CellTiter-Glo, qHTS, dose response (AID 1347061; cut-off not given, nearly all actives have AC50 up to about 37 µM;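 note: cells exposed to compound for 48 hours before readout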); conditions: CellTiter-Glo ATP luminescence
# [31] = viability loss in pontine glioma line – cell-based, JHH-DIPG-1, MIPE4.0, CellTiter-Glo, qHTS, dose response (AID 1347062; cut-off not given, nearly all actives have AC50 up to about 27 µM); conditions: JHH-DIPG-1 viability, CellTiter-Glo ATP luminescence
# [32] = viability loss in pontine glioma line – cell-based, SU-DIPG-IV, MIPE4.0, CellTiter-Glo, qHTS, dose response (AID 1347063; cut-off not given, nearly all actives have AC50 up to about 30 µM;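 note: compound exposure lasted 48 hours before the viability readout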); conditions: CellTiter-Glo ATP luminescence
# [33] = viability loss in pontine glioma line – cell-based, SU-DIPG-XIII, MIPE5.0, CellTiter-Glo, qHTS, dose response (AID 1347064; cut-off not given, nearly all actives have AC50 up to about 23 µM); conditions: CellTiter-Glo ATP luminescence
# [34] = growth inhibition of DIPG cells – cell-based, MIPE4.0 library, CellTiter-Glo luminescence, qHTS (AID 1347066; cut-off not given, nearly all actives have AC50 up to about 30 µM;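 note: cells exposed to compound for 48 hours before readout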); conditions: SU-DIPG-VI viability, CellTiter-Glo ATP luminescence
# [35] = JHH-DIPG-1 glioma cell viability, MIPE5.0 library, CellTiter-Glo luminescence, qHTS (AID 1347067; cut-off not given, nearly all actives have AC50 up to about 26 µM;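 note: cells exposed to compound for 48 hours before readout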); conditions: JHH-DIPG-1 glioma viability, CellTiter-Glo ATP luminescence
# [36] = growth inhibition of DIPG cells – cell-based, MIPE5.0 library, qHTS (AID 1347068; cut-off not given, nearly all actives have IC50 up to about 30 µM); conditions: SU-DIPG-XXV viability
# [37] = compounds altering HSF1 focus formation in cells – imaging, Selleck Cancer Library (AID 1347162; in the data active = plate-normalised HSF1 focus index below about 0.46); conditions: human cells, HSF1 nuclear foci imaging, at 10 µM; SSMD: measured here: HSF1 foci SSMD mean; cell count: measured here: cell number; plate-normalised HSF1 focus index: stronger effect = lower value
# [38] = blockers of cellular phospholipid synthesis – cell-based, LOPAC library, screen 4, primary screen (AID 1347384); conditions: animal cells, phospholipid biosynthesis inhibition screen; at 10 µM
# [39] = MELAS cybrid and Rieske KO viability enhancers – cell-based, MELAS cybrids, Rieske KO mouse fibroblasts, CellTiter-Glo, primary screen (AID 1508586;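 active = mean z-score across replicates of 1.96 or higher in either the MELAS or the Rieske mutant cell line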;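 note: z relative to plate mean and SD of compound and empty wells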); conditions: low glucose
# [40] = biological target: NAD(+) hydrolase SARM1 (Homo sapiens) (UniProt Q6SZW1); experiment: blocking NAD cleavage by SARM1 SAM-TIR – cell lysate, NAD-Glo luminescence (AID 1508614;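 active = compound whose remaining NAD level is above about 45 nM, limit read from the data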;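 note: higher remaining NAD means stronger inhibition of SARM1 NADase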); conditions: SAM-TIR HEK293T lysate NADase, at 1 µM, stronger effect = higher value
# Chain of NAD(+) hydrolase SARM1 (Homo sapiens) (Q6SZW1 whole entry, looked up, the tested form may be a part): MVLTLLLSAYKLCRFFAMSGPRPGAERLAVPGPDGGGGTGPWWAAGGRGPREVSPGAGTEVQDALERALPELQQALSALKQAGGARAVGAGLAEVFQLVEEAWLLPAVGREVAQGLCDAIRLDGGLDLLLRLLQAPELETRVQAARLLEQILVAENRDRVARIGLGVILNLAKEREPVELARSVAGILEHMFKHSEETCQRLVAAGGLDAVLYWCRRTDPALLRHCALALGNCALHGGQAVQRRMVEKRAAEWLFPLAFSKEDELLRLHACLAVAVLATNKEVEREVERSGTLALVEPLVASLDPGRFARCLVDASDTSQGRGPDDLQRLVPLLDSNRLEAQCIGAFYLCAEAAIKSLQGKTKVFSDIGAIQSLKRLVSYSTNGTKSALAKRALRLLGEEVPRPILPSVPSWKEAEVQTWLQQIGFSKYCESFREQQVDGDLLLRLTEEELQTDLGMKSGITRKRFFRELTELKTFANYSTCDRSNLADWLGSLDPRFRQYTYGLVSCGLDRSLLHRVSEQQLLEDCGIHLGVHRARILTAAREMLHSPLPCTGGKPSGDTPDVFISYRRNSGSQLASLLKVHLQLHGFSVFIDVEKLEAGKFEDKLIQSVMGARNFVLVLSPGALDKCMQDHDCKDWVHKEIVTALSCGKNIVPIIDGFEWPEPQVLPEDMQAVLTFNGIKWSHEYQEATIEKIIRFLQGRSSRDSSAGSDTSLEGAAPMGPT
# [41] = biological target: Mitogen-activated protein kinase 7 (Homo sapiens) (UniProt Q13164); experiment: Gal4-ERK5 driven luciferase induction – cell-based, HTS, primary screen (AID 1508626;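 active = luciferase signal above three times the same-plate solvent-only control wells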;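 note: luciferase driven by Gal4-ERK5 fusion binding five Gal4 sites before minimal TATA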); conditions: HeLa Gal4-ERK5 transactivation, 18 h, at 5 µM, stronger effect = higher value
# Chain of Mitogen-activated protein kinase 7 (Homo sapiens) (Q13164 whole entry, looked up, the tested form may be a part): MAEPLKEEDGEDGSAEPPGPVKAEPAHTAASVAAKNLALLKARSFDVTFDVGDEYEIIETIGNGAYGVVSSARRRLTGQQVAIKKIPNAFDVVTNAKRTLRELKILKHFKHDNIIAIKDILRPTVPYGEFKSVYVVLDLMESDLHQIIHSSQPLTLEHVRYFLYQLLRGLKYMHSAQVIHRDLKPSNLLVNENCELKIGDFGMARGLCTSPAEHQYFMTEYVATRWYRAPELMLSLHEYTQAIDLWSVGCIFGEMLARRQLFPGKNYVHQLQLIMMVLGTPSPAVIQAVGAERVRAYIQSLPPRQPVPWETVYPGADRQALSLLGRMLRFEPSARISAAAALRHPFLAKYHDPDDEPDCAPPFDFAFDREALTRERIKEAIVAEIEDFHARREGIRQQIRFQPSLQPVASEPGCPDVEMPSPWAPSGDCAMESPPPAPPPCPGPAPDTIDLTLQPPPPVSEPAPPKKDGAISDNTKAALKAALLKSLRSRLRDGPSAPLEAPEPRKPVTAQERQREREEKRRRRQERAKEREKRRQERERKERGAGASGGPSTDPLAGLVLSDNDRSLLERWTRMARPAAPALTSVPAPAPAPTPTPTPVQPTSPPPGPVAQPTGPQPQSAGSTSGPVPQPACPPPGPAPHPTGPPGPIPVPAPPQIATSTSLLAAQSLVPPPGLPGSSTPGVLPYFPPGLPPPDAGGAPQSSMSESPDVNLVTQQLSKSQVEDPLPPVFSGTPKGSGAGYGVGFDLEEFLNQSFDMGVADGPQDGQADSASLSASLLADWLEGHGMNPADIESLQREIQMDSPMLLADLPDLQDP
# [42] = galactose survival enhancers in mitochondrial complex I cybrids – cell-based, galactose medium, ATP luminescence, primary screen (AID 1645843;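 active = z-score of at least 1.8 in each of two replicates, scored against plate mean and spread of sample wells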;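 note: positive z means more ATP and so rescue of galactose-driven cybrid death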); conditions: complex I mutant cybrid cells, 72 h, stronger effect = higher value
# [43] = growth inhibition, single agent or in combination, cell-based, chromothripsis tumors, cisplatin or BGB combos (AID 1671449; in the data active = inhibition above about 80%;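 note: cells exposed for 96 hours; 0% = vehicle DMSO and 100% = killing by high DMSO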); conditions: LFS_MB_P medulloblastoma cells
# [44] = growth inhibition, single agent and combos, cell-based, chromothripsis tumors, cisplatin or BGB combos (AID 1671450; in the data active = inhibition above about 80%;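 note: cells exposed to compound for four days; 0% = vehicle DMSO and 100% = cell killing by high DMSO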); conditions: HDN33 neuroblastoma cells, stronger effect = higher value
# [45] = growth inhibition, single agents and combos, ICB984, cell-based, cisplatin or BGB combos, synergistic combos for chromothripsis tumors (AID 1671451); conditions: ICB984 medulloblastoma cells, drug combinations, stronger effect = higher value;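 note: cells exposed for 96 hours before readout; 0% = vehicle DMSO and 100% = killing by high DMSO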
structure (smiles),measurement,setting,value
O=P1(N(CCCl)CCCl)NCCCO1 (stereo not drawn),inhibition,[1],-14.8%
same,score,[2],0.77
same,rescue above control,[3],-5.6
same,cytochrome c release ratio,[4],1
same,inhibition of aggregation,[5],69.7%
same,glutamate uptake change,[6],-7.13%
same,inclusion score,[7],2
same,aggregation suppression score,[8],1.14
same,period change,[9],0.185 h (inactive)
same,inhibition,[10],-3% (inactive)
same,fluorescence ratio (interference),[11],1 (inactive)
same,fluorescence ratio,[12],1.07 (inactive)
same,inhibition,[13],-4.09% (inactive)
same,inhibition,[14],1.05% (inactive)
same,fluorescence ratio,[15],0.99 (inactive)
same,nuclear beta-catenin stimulation,[16]; at 10 µM,1% (inactive)
same,nuclear beta-catenin stimulation,"[16]; stimulation, at 2 µM",0.9%
same,insulin secretion stimulation,[17],-1% (inactive)
same,viability decrease,[18],-1.15% (inactive)
same,tube area decrease,[19],16.1% (inactive)
same,GLP1 secretion stimulation,[20],1.6% (inactive)
same,inhibition of viability,[21],-24.2% (inactive)
same,viability decrease (inhibition),[22],101% (active)
same,viability decrease (inhibition),[23],-8.15% (inactive)
same,inhibition,[24],-5.23% (inactive)
same,mean signal,[25],262 (inactive)
same,red/green cell ratio (normalised),[26]; actives lie on both sides,1.26 (inactive)
same,normalised cell number,[26]; measured here: epithelial PC-3E GFP cell survival,1.18
same,normalised cell number,[26]; measured here: mesenchymal TEM4-18 mCherry cell survival,1.48
same,activity remaining,[27],120% (inactive)
same,remaining activity,[28],112% (inactive)
same,outcome,[29],inactive
same,outcome,[30],inactive
same,outcome,[31],inactive
same,outcome,[32],inactive
same,outcome,[33],inactive
same,outcome,[34],inactive
same,outcome,[35],inactive
same,outcome,[36],inactive
same,SSMD,[37],1.32
same,cell count,[37],7410
same,plate-normalised HSF1 focus index,[37],1.05 (inactive)
same,outcome,[38],inactive
same,z-score,"[39]; MELAS cybrid survival, CellTiter-Glo 48 h, stronger effect = higher value",0.187 (inactive) and -0.193 (inactive)
same,z-score,"[39]; Rieske KO mouse fibroblast survival, CellTiter-Glo 72 h",-0.0217 and -1.38
same,remaining NAD,[40],10 nM (inactive)
same,luciferase signal,[41],84 AU (inactive)
same,z-score,[42],0.055 (inactive) and 0.19 (inactive) and -0.255 (inactive)
same,inhibition,"[43]; at 0.5 µM, stronger effect = higher value",-6.53% (inactive) and -7.84% (inactive)
same,inhibition,"[43]; measured here: combination with BGB IC20, at 0.005 µM",2.32% and -13.2%
same,inhibition,"[43]; measured here: combination with BGB IC40, at 0.005 µM",-6.39% and -22.4%
same,inhibition,"[43]; measured here: combination with BGB IC40, at 0.05 µM",-5.95% and 13%
same,inhibition,"[43]; measured here: combination with cisplatin, at 0.5 µM, stronger effect = higher value",-9.48% and -17.9%
same,inhibition,"[43]; measured here: combination with cisplatin, at 5 µM, stronger effect = higher value",-25.8% and -37.1%
same,inhibition,"[44]; BGB combo, at 5 µM",-38.1% and 11.3%
same,inhibition,[44]; at 0.5 µM,-28.6% (inactive) and -1.03% (inactive)
same,inhibition,"[44]; cisplatin combo, at 5 µM",-13.9% and -0.927%
same,inhibition,"[44]; measured here: with BGB IC20 combination, at 0.5 µM",-28.4% and 3.51%
same,inhibition,"[44]; measured here: with cisplatin IC20 combination, at 0.5 µM",-36.3% and 6%
same,inhibition,"[44]; single agent, at 5 µM",-28.1% and -8.82%
same,inhibition,"[45]; BGB IC20 combo, at 0.005 µM",-3.81% and -12.8%
same,inhibition,"[45]; BGB IC40 combo, at 0.005 µM",-4.33% and -15%
same,inhibition,"[45]; BGB IC40 combo, at 0.05 µM",-3.91% and -28.7%
